DAX1 inh-1 – DAX1 (NR0B1) inhibition, primary screen | HEK293T StAR-luciferase reporter, SF-1/DAX-1 repression relief | inhibition, % at 6.8 µM | 370,000 tested, 1.1% active;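 active = inhibition above the mean over all tested compounds plus 3 SD, cut at about 3.6% in these data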;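 also: 0% = DAX-1 cells with DMSO and 100% = cells lacking DAX-1 with DMSO; higher inhibition means more luminescence from relief of DAX-1 repression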
hgDAF12 agonist – hgDAF-12 agonism, primary luciferase screen. HEK293 GAL4-hgDAF12 UAS-luciferase reporter, agonist luminescence; normalized to butyrate control. activation, % at 6.8 µM. 370,000 tested, 1.8% active. AID 687014;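 active = activation above a cutoff set at the mean of all screened compounds plus 3 SD, cut at about 10% in these data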;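 also: 0% = DMSO wells and 100% = sodium butyrate wells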
SMARCA2 act – increases SMARCA2 function in MMTV reporter cells. MG213 cells, MMTV-luciferase reporter, dexamethasone, overnight. activation, % at 9.1 µM. 370,000 tested, 1% active; in the data active = activation above about 7.8%;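 also: 0% = vehicle wells and 100% = reference activator wells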
DAX1 inh-2 – inhibits human nuclear receptor DAX1; HEK293 Gal4-DAX1 luciferase reporter, luminescence; P51843; inhibition, % at 6.75 µM; AID 504766; 340,000 tested, 0.99% active;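 active = inhibition above the mean over all tested compounds plus 3 SD, cut at about 4.2% in these data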;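 also: 0% = DAX1-transfected cells with DMSO and 100% = empty-vector control cells with DMSO; inhibition shows as a rise in luminescence from relieved DAX1 repression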
Target sequence (P51843 207-470 limits assumed): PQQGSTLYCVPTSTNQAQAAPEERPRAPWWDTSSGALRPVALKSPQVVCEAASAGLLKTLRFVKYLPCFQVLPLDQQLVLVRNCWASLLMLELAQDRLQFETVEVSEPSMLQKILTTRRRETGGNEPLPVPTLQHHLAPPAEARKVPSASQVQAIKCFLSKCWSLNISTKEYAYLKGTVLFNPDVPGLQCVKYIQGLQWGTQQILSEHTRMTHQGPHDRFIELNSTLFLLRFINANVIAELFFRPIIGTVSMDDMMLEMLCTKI
hcDAF12 agonist – activates DAF-12 receptor from parasite H. contortus. HEK293 hcDAF-12 lit1-tk-luc reporter, luminescence; 0% DMSO, 100% Δ7-dafachronic acid. activation, % at 6.8 µM. 370,000 tested, 1.4% active;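 active = activation above the mean of all tested compounds plus 3 SD, cut at about 5.5% in these data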;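 also: 100% = response to 3 µM Δ7-dafachronic acid high control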
ssDAF12 agonist – activators of S. stercoralis DAF-12 nuclear receptor | 370,000 tested, 1% active | HEK293 ssDAF-12/GRIP1 lit1-tk-luc reporter, luminescence; % of 3 µM dafachronic acid response | activation, % at 6.8 µM | AID 652126;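 active = activation above the mean over all tested compounds plus 3 SD, cut at about 0.9% in these data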;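 also: 0% = DMSO-only wells and 100% = 3 µM delta7-dafachronic acid wells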
Numbers without * were called inactive; x = no result given. Rows were chosen to be rich in hits. Some 4.8% of all compounds tested hit in one or more screens of this group.

SMILES	DAX1 inh-1	hgDAF12 agonist	SMARCA2 act	DAX1 inh-2	hcDAF12 agonist	ssDAF12 agonist
Cc1cccc(/C=N\NC(=O)c2csnn2)c1	2	9	5	1	5	0
COc1ccc(C(=O)c2[nH]c(N)c(C(=O)NCCc3c[nH]c4ccccc34)c2-c2ccc(C(F)(F)F)cc2)cc1	0	5	0	x	5	1.9*
COc1ccc(N(CC(=O)N2CCN(Cc3ccccc3)CC2)S(=O)(=O)c2ccccc2)cc1	-1	0	-2	0	-1	-1
CCC(=O)N/C(N)=N/c1nc2ccccc2o1	2	7	1	5.4*	2	-1
Cc1cc(C)n(-c2cccc(C(=O)O)c2)n1	0	3	-5	-1	0	-1
CCOc1cc(C(=O)N(C)CC(=O)Nc2cccc(F)c2)ccc1OCC(=O)N1CCCCC1	-1	3	-1	-1	4	1.3*
COc1ccccc1NC(=O)Nc1ccc2c(c1)OCCO2	2	13*	1	8.0*	1	0
COc1ccc(CNc2ncccc2[N+](=O)[O-])cc1	1	5	3	0	-1	0
COc1cc(CN2CCCC(C)C2)cc([N+](=O)[O-])c1O (centres undefined)	0	2	-3	2	0	-2
CC1CCCN(S(=O)(=O)c2coc(C(N)=O)c2)C1 (centres undefined)	0	3	0	5.1*	-1	-2
Cc1cccc(NC(=O)NCc2ccc3[nH]c(C)cc3c2)c1	1	5	-1	1	5	-1
c1ccc(-c2nnc(-c3ccccc3)o2)cc1	3	12*	5	4.6*	5.9*	1.2*
O=C(COc1ncnc2ccccc12)c1ccc2c(c1)OCCO2	2	11*	7	2	5	0
Cc1ccc(/C(O)=C2\C(=O)C(=O)N(CCN(C)C)C2c2ccccc2F)cc1 (centres undefined)	-1	-1	0	4.6*	-1	-1
CCN(CC)C(=O)CCCSc1nnc(Nc2ccccc2F)s1	1	13*	8	0	2	-1
Cc1c(NC(=O)C2CCCN2S(=O)(=O)c2cccc3nsnc23)cccc1C(=O)O (centres undefined)	0	-1	-3	0	0	0
C[C@H]1CCC[C@]2(O[C@H](CCO)C[C@H](O)[C@H]2O)O1	0	0	-2	2	-2	-1
CCOC(=O)C(=CNNc1c(C)csc1C(=O)OC)C(=O)OCC	0	-1	-4	1	6.3*	0
CN=C1S/C(=C\c2cn(CC(=O)OC)c3ccccc23)C(=O)N1C	0	-2	-4	0	5	0.9*
c1ccc(CCNc2ncnc3c2cnn3-c2ccccc2)cc1	3.7*	12*	7	1	3	1
CC(=O)ONC(=Nc1ccccc1)c1nonc1N	0	2	-7	5.2*	-1	-1
COc1cccc(NC(=S)NC(=O)c2cncc(Br)c2)c1	0	4	6	4.5*	1	-1
Cc1ccsc1C(=O)N/N=C/C=C/c1ccccc1[N+](=O)[O-]	1	5	7	0	0	-1
O=C(CSc1ncccn1)c1ccccc1Br	0	3	3	4.3*	0	-1
c1ccc(N2CCN(c3ccccc3)C2c2cccs2)cc1	0	7	3	7.7*	1	-2
SMILES	DAX1 inh-1	hgDAF12 agonist	SMARCA2 act	DAX1 inh-2	hcDAF12 agonist	ssDAF12 agonist
Cc1cccc(C)c1-c1ccc(CN2C(CC(C)C)C(=O)N(Cc3cn(CCO)nn3)CCS2(=O)=O)cc1 (centres undefined)	0	-1	-4	0	0	-1
NS(=O)(=O)c1ccc2nc(NC(=O)Nc3ccccc3F)sc2c1	2	10*	4	1	5	0
CCOC(=O)C1(CC2CC2)CCN(Cc2cnc(N(C)C)s2)CC1	0	-4	-2	1	-1	-2
CCCCNC(=O)c1ccc2nc(CC)c(N(CC)CCN(C)C)n2c1	1	2	-4	x	0	0.9*
O=C(COc1cccc(Cl)c1Cl)Nc1ccc2c(c1)CCC2	-1	-1	3	-1	0	-1
COc1ccc(CCNC(=S)NC(=O)c2c(-c3ccccc3Cl)noc2C)cc1OC	0	-2	-1	x	-2	-1

Source: PubChem BioAssay
